Only some compounds are listed: those with a hit (about 7.3% of all), similar ones and a draw of the others.
NPC1 prom act: qHTS Assay for NPC1 Promoter Activators; Huh7 NPC1 promoter luciferase reporter, 24 h; Potency, µM (series often up to 9.22 µM), for inactives: at the top dose activation, usual class: activators; hit rate 2.4% among 320,000; AID 485313, 2010; further: % of control where 0% means no effect; nearly all actives have a fitted effect of over 60% in size
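In 1536-well qHTS, Huh7 cells harboring an NPC1 promoter–luciferase construct received compound for 24 h; activation was quantified by luminescence following luciferase reagent addition.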
SMN2 splice up: qHTS Assay for Enhancers of SMN2 Splice Variant Expression. Potency, µM (highest dose often 46.1 µM), without a hit: top-dose activity change, positive = activation, usual class: activators. hit rate 2.8% among 210,000. HEK293 SMN2-luciferase splicing reporter, luminescence, 30-36 h. AID 1458, 2008; further: % of control where 0% means no effect; nearly all actives have a fitted effect of over 55% in size
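qHTS luciferase splicing reporter: luminescence rises when SMN2 exon 7 is included in transfected HEK293 cells. Compound exposure lasted 30-36 h at 37C, with 4.5 mM final sodium butyrate as control, followed by a ONE-Glo read.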
Rab9 promoter act: qHTS Assay for Rab9 Promoter Activators; Huh7 Rab9 promoter-luciferase reporter, luminescence, 24 h; Potency, µM (series often up to 9.22 µM), for inactives: at the top dose activation, negative = inhibition, actives largely listed as activators; hit rate 2.8% among 320,000; AID 485297, 2010; further: % of control where 0% means no effect; nearly all actives have a fitted effect of over 60% in size
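Cells were plated at 1500 per well in reduced-serum medium with 10% FBS and left 2 h. Compound in DMSO was then added for 24 h at 37 °C. Reporter signal was read by luminescence after 10 min with luciferase detection reagent.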
KinaseGlo FLuc: Counterscreen for Luciferase (Kinase-Glo TM) Inhibition; Luciferin 4-monooxygenase (Photuris pensylvanica), Q27757; Kinase-Glo luciferase, ATP luminescence, 8 min; Potency, µM (top dose mostly 38.3 µM), for inactives: top-dose activity change, negative = inhibition, usual class: inhibitors; hit rate 0.28% among 200,000; AID 1379, 2008; further: on the % scale 0 is the no-effect control and ±100 the full control effect; nearly all actives have a fitted effect of over 60% in size
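Recombinant Kinase-Glo luciferase, 10 uM ATP (linear range), luciferin; imidazole pH 7.2 / KCl / MgCl2 / Tween / BSA buffer; 8 min RT; luminescence.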
FLuc modulator: qHTS profiling assay for firefly luciferase inhibitor/activator using purifed enzyme and Km concentrations of substrates (counterscreen for miR-21 project). hit rate 6.9% among 360,000. purified FLuc, Km substrates, luminescence inhibition. Potency, µM (doses to about 57.5 µM), for the others: top-dose activity change, negative = inhibition, usual class: inhibitors;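 further: plate controls were vehicle for no effect and reference inhibitor for full effect; nearly all actives have a fitted effect of over 55% in size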
Target sequence (P08659 whole entry, looked up): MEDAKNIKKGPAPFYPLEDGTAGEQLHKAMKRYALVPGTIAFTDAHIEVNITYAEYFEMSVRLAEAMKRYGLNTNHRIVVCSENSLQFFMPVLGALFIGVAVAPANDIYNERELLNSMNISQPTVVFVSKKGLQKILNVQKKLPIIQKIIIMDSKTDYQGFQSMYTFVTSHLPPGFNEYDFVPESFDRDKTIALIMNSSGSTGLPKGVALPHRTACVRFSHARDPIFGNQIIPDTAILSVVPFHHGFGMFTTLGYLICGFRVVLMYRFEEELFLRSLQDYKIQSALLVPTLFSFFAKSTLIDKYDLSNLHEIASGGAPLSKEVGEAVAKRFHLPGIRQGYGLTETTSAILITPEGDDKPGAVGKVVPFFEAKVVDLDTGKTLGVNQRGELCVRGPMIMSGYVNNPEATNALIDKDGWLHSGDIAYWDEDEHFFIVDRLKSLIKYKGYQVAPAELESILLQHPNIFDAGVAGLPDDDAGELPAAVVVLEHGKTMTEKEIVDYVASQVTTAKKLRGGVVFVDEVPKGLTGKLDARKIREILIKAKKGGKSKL
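Purified P. pyralis luciferase (10nM final) with 10uM D-luciferin and 10uM ATP (Km levels) in 50mM Tris acetate pH 7.5, 10mM Mg acetate, 0.01% Tween-20, 0.05% BSA; qHTS 6-point titration, ~60 µM downward; luminescence read.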
An asterisk follows results filed as active; [ ] = another dose, or the depositor's remark. The call rests on the fitted dose curve; in most records, active means well fitted curve in the direction sought with a large enough effect; inconclusive means small, poorly fitted or top-dose-only effect, or another doubt; inactive means no such curve, though single readings can be large; an effect the other way counts as inactive or inconclusive. Potency means the concentration at half of the fitted maximal effect.

`O/N=C/c1ccccc1OCc1ccccc1Cl` gave NPC1 prom act 2.9%, SMN2 splice up 0.9%, Rab9 promoter act 0.9%, KinaseGlo FLuc -0.7% and FLuc modulator -5.3%.
For CC(CN1CCCC1)OC(=O)c1ccc(Cl)cc1Cl (stereo not given) the results were NPC1 prom act -3.6%, Rab9 promoter act 1.2% and FLuc modulator inconclusive.
Cc1cc(C)c(NC(=O)C2CCN(S(=O)(=O)c3c(C)noc3/C=C/c3ccccc3F)CC2)c(C)c1 was read as FLuc modulator -5.4%.
Cc1ccc(/C=C/C(=O)NCc2cccs2)c(C)c1 was read as NPC1 prom act inconclusive, Rab9 promoter act 2.82µM*, KinaseGlo FLuc 5.1% and FLuc modulator 6.75µM*.
Cc1noc(NS(=O)(=O)c2ccc(N/C=C\C(=O)c3ccccc3)cc2)c1C was read as NPC1 prom act 0.6%, SMN2 splice up 4.5%, Rab9 promoter act -2.2%, KinaseGlo FLuc 1.3% and FLuc modulator inconclusive.
O=C(CSc1nnc(NC(=O)c2ccc(F)cc2)s1)NC1CCCC1 was read as NPC1 prom act inconclusive, Rab9 promoter act 3.55µM* and FLuc modulator 2.39µM*.
For COC(=O)c1ccccc1OCCCOc1ccc(C)cc1OC the results were NPC1 prom act -0.2%, SMN2 splice up -7.6%, Rab9 promoter act -16.3%, KinaseGlo FLuc -5.5% and FLuc modulator inconclusive.
Screening COc1ccc(OC)c(NC(=O)C2CCCN(S(=O)(=O)c3ccc4[nH]c(=O)ccc4c3)C2)c1 (stereo not given) returned FLuc modulator 2.6%.
For O=c1[nH]c(=O)n([C@H]2C[C@H](O)[C@@H](CO)O2)cc1Br the results were NPC1 prom act 5.9%[46.1 µM], SMN2 splice up 10µM*, Rab9 promoter act 27.0%[46.1 µM], KinaseGlo FLuc 2.4% and FLuc modulator 3.1%.
For COC(=O)c1ccc(CSc2nnc(C)s2)cc1 the results were NPC1 prom act inconclusive, SMN2 splice up 25.1µM*, Rab9 promoter act 3.55µM*, KinaseGlo FLuc -7.3% and FLuc modulator inconclusive.
For Cc1cc(F)ccc1NC(=O)CN1C(=O)CCc2cc(S(=O)(=O)N3CCOCC3)ccc21 the results were FLuc modulator -1.3%.
`NC(=O)N/N=C/c1cn(-c2ccccc2)nc1-c1cccnc1` gave NPC1 prom act 1.3%, Rab9 promoter act -2.4% and FLuc modulator 9.53µM*.
For O=C1/C(=C/C=C/c2ccco2)SC(=S)N1c1ccc(O)cc1 the results were NPC1 prom act 4.7%, Rab9 promoter act 6.3% and FLuc modulator 21.3µM*.
For COC(=O)c1ccc(CSc2nnc(-c3c[nH]c4ccccc34)n2C)o1 the results were NPC1 prom act -1.7%, SMN2 splice up 13.1%, Rab9 promoter act -4.8%, KinaseGlo FLuc 3.9% and FLuc modulator 0.8%.
CCN(Cc1ccccc1)C(=O)c1cc(-c2ccccc2)n[nH]1 was read as FLuc modulator 15.1µM*.
Screening CCOC(=O)c1ccccc1NC(=O)Cn1nnc2sc3c(c2c1=O)CCCC3 returned SMN2 splice up -1.4% and FLuc modulator -9.8%.
`O=C(Oc1ccc(-c2ccccc2)cc1)C1C2CCCCC21` (stereo not given) gave NPC1 prom act -4.1%, SMN2 splice up 4.9%, Rab9 promoter act -4.6%, KinaseGlo FLuc 1.8% and FLuc modulator 4.78µM*.
`COc1ccccc1NC(=O)C1=C(C)Nc2nc(CCCO)nn2C1c1cccc(O)c1` (stereo not given) gave FLuc modulator 6.3%.
CC(=O)NNc1nc(-c2ccc(NC(C)=O)cc2)cs1 was read as NPC1 prom act 0.4%, SMN2 splice up 12.9%, Rab9 promoter act -2.2%, KinaseGlo FLuc -2.2% and FLuc modulator 1.0%.
Screening CCCNC(=O)C(=O)Nc1ccc(N(C)C)cc1 returned NPC1 prom act inconclusive, SMN2 splice up 11.2µM*, Rab9 promoter act 3.16µM*, KinaseGlo FLuc 2.1% and FLuc modulator 13.5µM*.
Screening COC(=O)c1ccccc1NC(=O)CCCn1nc(C)c2sc3ccccc3c2c1=O returned FLuc modulator -5.3%.
`O=C(Nc1nnc(SCC(=O)N2CCOCC2)s1)c1ccccc1` gave NPC1 prom act 29.8%, SMN2 splice up 14.1µM*, Rab9 promoter act inconclusive, KinaseGlo FLuc -2.9% and FLuc modulator 2.69µM*.
For Cc1ccnc(NC(=O)c2cc3ccccc3o2)c1 the results were NPC1 prom act 1.26µM*, Rab9 promoter act inconclusive and FLuc modulator 0.269µM*.
For CC1CCN(S(=O)(=O)c2ccc3c(c2)N(CC(=O)Nc2ccc(F)c(Cl)c2)C(=O)CO3)CC1 the results were FLuc modulator -1.6%.
COc1cc(OC)cc(C(=O)Nc2ccc(-n3cnnn3)c(C)c2)c1 was read as NPC1 prom act inconclusive, SMN2 splice up 23.1%, Rab9 promoter act inconclusive, KinaseGlo FLuc 14.1µM* and FLuc modulator 15.1µM*.
For Nc1nc(SCC(=O)NCCOCCO)nc2sc3c(c12)CCCC3 the results were NPC1 prom act -1.9%, Rab9 promoter act 0.0%, KinaseGlo FLuc -1.6% and FLuc modulator 26.9µM*.
For COc1cccc(C(=O)Nc2ccncc2)c1OC the results were NPC1 prom act -4.3%, Rab9 promoter act -6.1% and FLuc modulator -8.7%.
`CC1(C)CC(=O)/C(=N/Nc2ccc(Cl)cc2)CO1` gave NPC1 prom act 1.78µM*, Rab9 promoter act 1.78µM* and FLuc modulator 6.75µM*.
`COc1ccc(NC(=O)Nc2nnc(C)s2)cc1` gave SMN2 splice up 21.4% and FLuc modulator 16.9µM*.
COc1ccc(C(=O)Nc2cc(OC)ccc2OC)cc1 was read as NPC1 prom act -1.8%, SMN2 splice up -1.6%, Rab9 promoter act 17.2%, KinaseGlo FLuc -5.7% and FLuc modulator 23.9µM*.
For CC(=O)Oc1ccc2ccc(=O)oc2c1 the results were NPC1 prom act 1.1%, Rab9 promoter act 0.3% and FLuc modulator -1.3%.
For Nc1nc(-c2ccccc2)cn1N the results were NPC1 prom act 8.4%, SMN2 splice up -2.0%, Rab9 promoter act 6.4%, KinaseGlo FLuc -5.3% and FLuc modulator -19.8%.
`Cc1ccccc1CNC(=O)C1CCCN(c2nnc(-n3c(C)ccc3C)s2)C1` (stereo not given) gave SMN2 splice up -4.2% and FLuc modulator -10.5%.
Screening Cc1ccc(NC(=O)/C(C#N)=C/c2ccccc2Cl)cc1C returned SMN2 splice up -6.8% and FLuc modulator 10.7µM*.
For C/C(=N\NC(=O)c1cc(-c2cccc(OC(C)C)c2)nc2ccccc12)c1cccnc1 the results were NPC1 prom act 24.1%, Rab9 promoter act inconclusive and FLuc modulator 0.601µM*.
